# The entries come from a sample that favours hits as a whole.
# Ins promoter up: MIN6 insulin promoter up-regulation; MIN6 insulin promoter-GFP reporter, high-content imaging; hits give high values; z-score at 5 µM; AID 1625; hit rate 0.3% among 190,000;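 active means z-score above 3 at 5 µM with at least 500 cells counted in the well; inconclusive means wells under 500 cells, flagged as cytotoxic or low count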
# HSV replic up: HSV replication enhancement; HSV replication augmentation in cells, fold increase; maximum fold increase; hit rate 0.005% among 220,000; in the data active means maximum fold increase above about 1.5; inconclusive means no clear call, values can overlap the other calls; tested in PC3 cells
# Insulin prom inh: TRM-6 insulin promoter activity inhibition; TRM-6 cells (human fetal islet line), insulin promoter-eGFP reporter, imaging; reporter expression induced with tamoxifen; inhibition, % at 2 µM; hit rate 0.9% among 130,000; AID 1273;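 active means inhibition above the mean plus 3 SD, with well images judged a real hit on visual review, cut at about 60% in these data, passing the limit was not always enough; inconclusive means inhibition over the cutoff but images rejected on review; inactive means inhibition not above the cutoff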
# TbHK1 inh: T. brucei hexokinase 1 inhibition; recombinant TbHK1, G6PDH-coupled NADH A340; inhibition, % at 10 µM; hit rate 0.11% among 220,000; AID 1430;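 active means inhibition of 50% or more in the single-dose primary screen; inactive means inhibition below 50%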
# ROMK primary: modulates human ROMK potassium channel activity; B-score at 10 µM; P48048; hit rate 2% among 130,000; Tet-inducible ROMK, thallium flux fluorescence; actives lie on both sides;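 active means signal ratio slope over the read window, or its plate-corrected B-score, at least 3 SD from the plate mean, either direction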;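 further: B-score of the F/F0 ratio slope over 7 to 12 s after thallium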
# Target sequence (P48048 whole entry, looked up): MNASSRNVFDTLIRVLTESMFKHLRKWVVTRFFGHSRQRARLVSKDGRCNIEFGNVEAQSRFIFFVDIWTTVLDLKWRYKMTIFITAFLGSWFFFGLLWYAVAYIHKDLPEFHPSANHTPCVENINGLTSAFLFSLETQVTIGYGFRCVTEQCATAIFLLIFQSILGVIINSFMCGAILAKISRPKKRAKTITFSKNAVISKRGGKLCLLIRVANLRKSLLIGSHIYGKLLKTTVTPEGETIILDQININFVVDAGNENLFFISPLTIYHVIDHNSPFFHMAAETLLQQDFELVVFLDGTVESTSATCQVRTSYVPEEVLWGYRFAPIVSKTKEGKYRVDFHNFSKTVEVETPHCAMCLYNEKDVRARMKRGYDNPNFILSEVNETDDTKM
# ROMK hit retest: confirmation of human ROMK potassium channel modulators. shares compounds with ROMK primary. ROMK thallium flux, fluorescence ratio; hits give low values. normalized thallium flux (F/F0 slope) at 10 µM. hit rate 54% among 3,000;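 active means Flux at 10 µM at least 3 SD below or above vehicle control mean in one or both replicates; inconclusive means no clear call, values can overlap the other calls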
# Hits are given with their value; 0 = inactive; ? = inconclusive; - = no result shown.
SMILES,Ins promoter up,HSV replic up,Insulin prom inh,TbHK1 inh,ROMK primary,ROMK hit retest
CCn1c(=O)cc(SCC(=O)Nc2ccc(C)cn2)c2ccccc21,0,0,-,0,0,-
S=C(NCC1CCCO1)N1CCN(c2nc(-c3ccccc3)cs2)CC1 (stereo not given),0,0,-,0,0,-
COc1ccc(C(=O)CSc2nnc3n2CCCN3C(=O)Nc2ccccc2)cc1,0,0,-,0,-,-
O=C(NNc1nc2cc3c(cc2s1)OCCO3)c1ccccc1,0,0,0,0,0,-
C=CCSc1nccc(-c2nn(-c3ccc(C)cc3)ccc2=O)n1,0,0,0,0,-,-
O=C(NNC1=Nc2cccc3cccc1c23)c1ccc(Br)cc1,-,?,0,0,-3.4,0
CC1=C(C(=O)Nc2ccc(Cl)cc2)C2(CCCCC2)C(C(N)=O)C(=S)N1 (stereo not given),0,0,0,0,0,-
Cc1ccc(NC(=O)/C=C/c2ccc3c(c2)OCO3)cc1S(=O)(=O)N1CCOCC1,-,0,0,0,0,-
Cc1ccccc1C(=O)N/N=C1/SCC(=O)N1Cc1ccccc1,0,0,-,0,0,-
Cc1cc(C)cc(OCCNC(=O)C(C)N2C(=O)c3ccccc3C2=O)c1 (stereo not given),-,0,0,0,2.4,0
O=C(NCC(=O)N1CC(O)CC1C(=O)N1CCCC1C(=O)OCc1ccccc1)OCc1ccccc1 (stereo not given),0,0,0,0,0,-
COc1ccc(N(CC(=O)Nc2ccccc2F)S(=O)(=O)c2ccc(C)c([N+](=O)[O-])c2)cc1,0,0,0,0,0,-
CCCCCn1c(CN2CC(C)OC(C)C2)nc2c1c(=O)n(C)c(=O)n2C (stereo not given),0,0,0,0,-,-
COc1ccccc1-c1cc(C(F)(F)F)nc(S(=O)(=O)CCCC(=O)N2CCOCC2)n1,0,0,0,0,-3.4,?
COc1ccc(-n2nnnc2SCC(=O)NCc2ccco2)cc1OC,0,0,-,0,-,0
Oc1c(C=C2N=c3ccccc3=N2)sc(=S)n1C1CCCCC1,0,0,0,0,-,?
CC(C)c1ccc(CNc2nc3nc4c(c(=O)n3[nH]2)CCC4)cc1,-,0,-,0,0,-
O=C(Nc1ccccc1N1CCOCC1)c1cc2c(s1)CCCCC2,0,0,0,0,-,-
CN(C)S(=O)(=O)c1ccc(C(=O)Nc2nc(-c3cc4ccccc4o3)cs2)cc1,0,0,0,0,0,-
CCN(CC)S(=O)(=O)c1ccc(OC)c(NC(=S)Nc2cc(C)ccc2C)c1,0,0,0,0,0,-
COc1ccccc1Cn1c(CCCO)nc2ccccc21,0,0,0,0,-3.8,?
CC1CCC(C(C)C)C(OC(=O)Cn2c(-c3ccc(Cl)cc3)[n+](C)c3ccccc32)C1 (stereo not given),?,0,-,0,-8,0.043
CS(=O)(=O)N(CC(=O)N1CCCCCC1)c1ccccc1,0,0,0,0,0,-
Cc1ccc(NC(=S)NNC(=S)Nc2ccc(C)cc2C)cc1,0,0,-,0,5.3,0
CC(=O)C1(C)OC(N)=C(C#N)C(c2ccccc2)C1(C#N)C#N (stereo not given),0,0,0,0,-3.3,?
SMILES,Ins promoter up,HSV replic up,Insulin prom inh,TbHK1 inh,ROMK primary,ROMK hit retest
CCc1ccc(C(=O)CSc2nc3cc(S(=O)(=O)N4CCOCC4)ccc3n2CC)cc1,0,0,-,0,-,-
O=C(NCCN1CCOCC1)c1ccccc1[N+](=O)[O-],0,0,-,0,3.1,0
CCOC(=O)c1cc2ccccc2n1CCN(CC)CC,0,0,0,0,5,?
CCN(c1ccccc1)S(=O)(=O)c1ccc(OC)c(NC(=O)CNCCc2ccccc2)c1,0,0,0,0,-6.6,0.05
CC(C)Cn1c(-c2csc3c2CCCC3)n[nH]c1=S,-,-,0,0,-,-
NC(N)=Nc1nc(-c2ccccc2)c2cc(F)ccc2n1,0,0,-,0,-3.7,0.06
O=C(COC(=O)c1ccc(NS(=O)(=O)c2cccs2)cc1O)NCc1ccccc1,0,0,0,0,3.6,0
O=c1c2cc(Cl)ccc2nc(-c2ccccc2)n1O,0,0,-,0,0,-
Cc1cccc(N(C(=O)c2csnn2)C(C(=O)NC(C)(C)C)c2cccnc2)c1 (stereo not given),-,0,0,0,2.2,0
Cc1ccc2cc(C=O)c(Cl)nc2c1,0,0,-,0,3.7,0
COC(=O)c1sccc1Oc1c(Cl)cccc1[N+](=O)[O-],0,0,0,0,0,-

# High-throughput results: PubChem, several laboratories
